In ChEMBL document CHEMBL4513216, “Probing the Open Global Health Chemical Diversity Library for Multistage-Active Starting Points for Next-Generation Antimalarials” (ACS Infect Dis, 2020) one finds INHIBITION data, which are given here for 56 molecules.

Structures are written as SMILES. The whole screen tested about 69,000 compounds, of which about 8,600 (12%) showed an effect of 50% or more. Only a selection was taken, and strong results are over-represented in it overall.

For the assay, the system named is Plasmodium berghei. As to the kind of experiment: Screen against P. berghei liver stage (PbLuc), transformed with Luciferase, at 10uM. In kind it is functional, HepG2. As to conditions: tested at 10 uM.
As to `Cn1ncc(N2CCC(CNC3CC(c4ccccc4)C3)CC2)cc1=O` (stereo unspecified), the INHIBITION is 63.7%.
Then `O=C(NCCN1CCCCCC1)c1n[nH]c(=O)c2ccccc12`, with 4.71%; and `CCCc1nc(C)cc(N2CCNC(C(=O)NC3CC3)C2)n1` (stereo unspecified), with 47.1%; and `Cc1cccc(NC(=O)c2csc(NCC(C)C)n2)n1`, with -27.5%.
As to `CC1=N[C@@]2(CC[C@@H]3CN(CC(=O)N(C)C)C[C@@H]32)C(=O)N1CC(C)C`, the INHIBITION is listed as -6.32%.
Then `O=C(NC1CC1)c1cccc(Oc2ccc3nncn3n2)c1`, with -34.4%; and `O=C(NC[C@@H]1CCCO1)c1cc(Br)cnc1N1CCCCC1`, with 20.4%.
Then `Cc1cc(CN(C)Cc2ncc(-c3ccccc3)o2)no1`, with 50.7%; and `c1cnn(Cc2nnc3n2CCCN(c2nccs2)C3)c1`, with 53.9%; and `CCC1=N[C@@]2(CC[C@@H]3CN(C(=O)Nc4ccccc4)C[C@@H]32)C(=O)N1CC`, with 8.67%.
To `CC(C)C1CN(C(=O)c2cn3ccccc3n2)CCCN1CC1CC1` (stereo unspecified) belongs 47.6%.
For the molecule `Cc1cccc(N2N=C(C(=O)NC(C)CCc3ccco3)CCC2=O)c1` (stereo unspecified), the INHIBITION stood at 12.4%.
To `c1ccc(-c2nc(CN3CCOC(Cn4cccn4)C3)co2)cc1` (stereo unspecified) belongs 22.3%; to `O=C(NCC1CCCO1)c1nc2c(s1)CCCN2CC1CC1` (stereo unspecified), -14.2%.
With `CC(C)N1C[C@@H]2CN(C(=O)NCc3ccccc3)CCC[C@]2(C(=O)O)C1`, the INHIBITION is given as 34.6%.
Turning to `O=C(NC1CCCN(Cc2c(F)cccc2F)C1)c1cnccn1` (stereo unspecified), the INHIBITION worked out at 23.7%.
`CCS(=O)(=O)Cc1csc(-c2ccc(S(C)(=O)=O)cc2)n1`: the INHIBITION is on record as 3.4%.
Then `CCCS(=O)(=O)N1CCC(c2ccc(OC)cc2)CC1`, with 67.8%; and `Cc1cc(OCC(=O)NS(=O)(=O)c2cccnc2)ccc1Cl`, with 38.5%.
To `CC(C)N(Cc1ccc(Cl)c(Cl)c1)C(=O)Cn1cncn1` belongs 9.55%; to `CO[C@@H]1CCN(C(=O)Cc2ccsc2)[C@H]1Cc1cccnc1`, -41%; to `CN(C)C(=O)c1ccc(NCCNc2ccc3ccccc3n2)nc1`, 8.13%.
To `Cc1cc(N2CCC(N(C)Cc3cccnc3)C2=O)n(C)n1` (stereo unspecified) belongs 59.3%; to `COc1ccc(C[C@H]2CN(C(=O)c3cnoc3)CC[C@@H]2OC)cc1`, -50.4%; to `CCOCC1CN(c2ccncn2)Cc2cnn(CC)c21` (stereo unspecified), 5.67%.
For the molecule `CCc1nccn1C1CCCN(C(=O)c2cnc3onc(C)c3c2)C1` (stereo unspecified), the INHIBITION turned out to be 66.4%.
Then `O=C(CCC1CCCO1)N1CCc2nc(-c3cnccn3)nc(O)c2C1` (stereo unspecified), with -22.6%.
To `O=C(c1ccnnc1)N1CC[C@]2(C[C@H](Oc3ncccc3F)CO2)C1` belongs -29.3%; to `CCCn1nnnc1COC(=O)C1COc2ccc(Cl)cc2C1` (stereo unspecified), 32.3%; to `CCN(Cc1cccnc1)C1CCN(c2ccccc2)C1=O` (stereo unspecified), -2.27%.
To `O=S(=O)(Cc1ccc(F)cc1)NCCc1nnc2n1CCC2` belongs 30.5%.
As to `CCn1ccnc1CN1CCN(c2cc(C)nc(C3CCCN3)c2)CC1` (stereo unspecified), the INHIBITION is on record as 11.02%.
For `COc1ccccc1OCCCc1cccc(C#N)n1`, the INHIBITION was -34.1%.
Consider `COc1cccc(C(=O)NCc2ccccc2S(=O)(=O)N(C)CCO)c1`, for which the INHIBITION is recorded as 78.1%.
Then `O=C(c1ccc[nH]1)N1CCO[C@]2(CCC[C@@H]2COc2cccnc2)C1`, with -34.7%; and `N[C@@H]1c2ccccc2C2(CCN(C(=O)c3ccc(=O)[nH]c3)CC2)[C@H]1O`, with 4.795%.
For `CN(Cc1ccco1)C(=O)CN1CCCC1c1cccs1` (stereo unspecified), the INHIBITION turned out to be 62.3%.
For the molecule `CNc1cc(C)nc(C2CCN(CCO)CC2)n1`, the INHIBITION is reported as -2.09%.
Then `Cc1ccc(-c2nnc(C(C)NCCn3cc(C)cn3)o2)cc1` (stereo unspecified), with -3.87%.
To `Cc1ccsc1CNC(=O)c1ccc(N2CCOC2=O)cc1` belongs 56.8%.
Turning to `CCc1noc(CNc2ccc(F)cc2OCC2CC2)n1`, the INHIBITION was -29.9%.
As for `CN(c1ccc(C(C)(C)C)cc1)S(=O)(=O)c1cc(C(=O)O)cs1`, the INHIBITION is reported as 20.6%.
To `Cc1ncc(CN(C)Cn2nc(-c3ccccc3)oc2=O)s1` belongs 3.41%; to `CCNc1nc(C(=O)N(C)Cc2nc(CC)no2)cs1`, 53.4%.
To `CN(C(=O)C(c1c(F)cccc1Cl)N(C)C)c1nccs1` (stereo unspecified) belongs 66.5%; to `CCOCn1cc(NC(=O)C2CCN(S(C)(=O)=O)CC2)cn1`, 38.2%.
With `CCc1ccc2nc(NCC(O)CO)cc(C)c2c1` (stereo unspecified), the INHIBITION turned out to be 50.7%.
Then `CCC(=O)Nc1cccc(OCC(=O)N(C)Cc2ccon2)c1`, with 20.2%; and `Cc1cc(Cl)ccc1C(=O)N1C[C@H](C2CC2)[C@@H](N)C1`, with 32.2%; and `Cc1cnn(CC(=O)N2CCCN(c3nc(C)cs3)CC2)c1`, with 35.9%.
Take `O=C(C1CC1)N1C[C@H]2CNC[C@@]2(C(=O)NCCCc2ccccc2)C1`: the INHIBITION turned out to be 32.5%.
To `CCC(=O)c1cccc(S(=O)(=O)NC(C)C#N)c1` (stereo unspecified) belongs 54.4%; to `O=C(c1ccncc1F)N1CCCC(c2nccn2CC2CCC2)C1` (stereo unspecified), 36.8%; to `COc1cccc(C(=O)NC(c2ccccn2)C2CCC(CN)CC2)c1` (stereo unspecified), 41.2%.
For `Cc1ccc(C(=O)Nc2ccc(N3CCCC3)cn2)cc1F`, the INHIBITION was -6.12%.
With `Cn1cc(CN2CC[C@@H](NS(C)(=O)=O)[C@@H]2Cc2cccnc2)cn1`, the INHIBITION was 54.4%.
